# Compound activity: PubChem BioAssay, National Center for Advancing Translational Sciences (NCATS)
# HT1080 IDH1KD tx: kills HT-1080 cells with IDH1 knockdown. HT-1080 IDH1 knockdown viability, ATP luminescence, 48 h. Potency, µM (series often up to 46.1 µM), inactives show at the top dose activity, negative = toxicity, hits mostly cytotoxic. 360,000 compounds, 2% hits;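 also: potency is read from the fitted curve at half-maximal effect; 0% = DMSO wells and -100% = cell-free medium wells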
#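 Knockdown cells (IDH1KD HT-1080) received compounds 2 h after plating at 750 cells/well and were kept 48 h at 37 °C in 5% FBS RPMI. A CellTiter-Glo luminescence read gave % activity for curve fitting.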
# HT1080-NT tox: kills 2HG-producing HT-1080-NT fibrosarcoma cells. HT-1080-NT fibrosarcoma viability, CellTiter-Glo ATP luminescence, 48 h. Potency, µM (top dose mostly 46.1 µM), without a hit: at the highest dose activity, negative = less viability, actives largely listed as cytotoxic. 360,000 compounds, 1.6% hits;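 also: NT is the 2HG producing partner of a matched IDH1 knockdown line; potency is read from the fitted curve at half-maximal effect; 0% = DMSO-treated cells and -100% = media-only wells without cells; nearly all actives have a fitted effect of over 55% in size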
#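 HT-1080-NT; 750 cells/well; 5% FBS RPMI; 48 h compound, 37 degrees C; CellTiter-Glo luminescence; curve fitting and curve-class assignment.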
# DT40 TDP1 CPT: growth inhibition of DT40 Tdp1-/-;hTDP1 cells with camptothecin (screen for TDP1 inhibitors); 420,000 compounds, 12% hits; chicken DT40 Tdp1-/-;hTDP1 cells + 20 nM CPT, ATP luminescence, 48 h; AID 686979; Potency, µM (series often up to 46.2 µM), inactives show at the highest dose activity change, negative = growth inhibition, usual class: inhibitors; also: potency is read from the fitted curve at half-maximal effect; nearly all actives have a fitted effect of over 55% in size
#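 Chicken DT40 Tdp1-/- cells complemented with human TDP1, 400 cells/well, exposed to compounds plus 20 nM camptothecin for at least 48 h at 37 C; viability read as ATP content by CellTiter-Glo luminescence.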
# 12-LOX inh: ALOX12 (human) lipoxygenase inhibition; Potency, µM (top dose mostly 108 µM), for the others: at the top dose activity change, negative = inhibition, usual class: inhibitors; purified 12hLO, xylenol orange hydroperoxide absorbance; P18054; 580,000 compounds, 1.1% hits; also: potency is read from the fitted curve at half-maximal effect
# Target sequence (P18054 whole entry, looked up): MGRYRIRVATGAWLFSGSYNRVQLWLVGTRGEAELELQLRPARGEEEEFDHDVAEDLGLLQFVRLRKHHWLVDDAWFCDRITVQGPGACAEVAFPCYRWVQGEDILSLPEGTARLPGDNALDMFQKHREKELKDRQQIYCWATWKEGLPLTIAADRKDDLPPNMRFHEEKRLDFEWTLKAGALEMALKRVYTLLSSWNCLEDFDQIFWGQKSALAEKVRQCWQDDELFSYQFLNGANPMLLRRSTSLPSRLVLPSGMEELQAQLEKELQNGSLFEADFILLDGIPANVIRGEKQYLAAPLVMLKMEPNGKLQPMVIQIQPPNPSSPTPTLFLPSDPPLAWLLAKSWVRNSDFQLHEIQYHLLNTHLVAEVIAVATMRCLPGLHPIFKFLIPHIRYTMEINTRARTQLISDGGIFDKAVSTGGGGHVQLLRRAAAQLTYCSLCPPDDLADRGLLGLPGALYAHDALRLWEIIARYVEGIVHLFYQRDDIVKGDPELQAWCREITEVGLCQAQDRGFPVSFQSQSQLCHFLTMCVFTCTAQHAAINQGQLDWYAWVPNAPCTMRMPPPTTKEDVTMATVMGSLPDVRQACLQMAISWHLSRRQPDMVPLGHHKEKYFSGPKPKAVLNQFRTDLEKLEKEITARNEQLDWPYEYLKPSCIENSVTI
#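 Hydroperoxide product was detected by ferrous iron/xylenol orange as the 573 to 405 nm absorbance ratio. Arachidonic acid at 40 uM (final) was turned over for 30 min at room temperature by 150 nM human 12hLO, pH 7.0 Hepes buffer, after 15 min compound preincubation.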
# TDP1 cell noCPT: qHTS for Inhibitors of human tyrosyl-DNA phosphodiesterase 1 (TDP1): qHTS in cells in absence of CPT | AID 686978, 2013 | 420,000 compounds, 15% hits | Potency, µM (highest dose often 46.2 µM), for the others: top-dose activity change, negative = growth inhibition, actives largely listed as inhibitors | DT40 Tdp1-/- hTDP1 cells, no CPT, ATP luminescence, 48 h; also: potency is read from the fitted curve at half-maximal effect; nearly all actives have a fitted effect of over 55% in size
#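 Chicken DT40 Tdp1-/- cells complemented with human TDP1, screened without camptothecin (DMSO vehicle only), 400 cells/well. Compounds pin-transferred, cells incubated at 37 °C for at least 48 hr. Growth read as ATP-dependent luminescence (CellTiter-Glo, 30 min at RT).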
# IL-1B inflam inh: inflammasome signaling inhibition, IL-1 beta readout; activity change, % at 57.5 µM; 360,000 compounds, 4.7% hits; THP-1 LPS/ATP IL-1B secretion, AlphaLISA, 16 h; stronger effect = lower value; AID 743279; in the data active = activity change below about -50%; inconclusive = mostly about -30% to -49%
#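 THP-1 cells pretreated 1 hr with compounds (up to 57.5 uM final), then stimulated with LPS (250 ng/mL final) plus ATP (1.25 mM final); secreted IL-1B measured by AlphaLISA after 16 hr, decreased signal indicating inhibition.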
# An asterisk follows results filed as active; i = inactive; ? = inconclusive; nt = no result shown; [ ] = dose if it differs, or a comment. The full list was thinned out, with hits kept by preference. Unless noted, calls follow the shape of the dose curve; as a rule, active = well fitted curve in the direction sought with a large enough effect; inconclusive = small, poorly fitted or top-dose-only effect, or another doubt; inactive = no such curve, though single readings can be large; an effect the other way counts as inactive or inconclusive. Unless noted, % is scaled to controls: 0 for no effect and ±100 for the full control effect.
SMILES,HT1080 IDH1KD tx,HT1080-NT tox,DT40 TDP1 CPT,12-LOX inh,TDP1 cell noCPT,IL-1B inflam inh
Cn1ccnc1/C(=N\NC(=O)c1ccccc1)c1cccc([N+](=O)[O-])c1,-1.6%,-14.6%,3.2%,51.3%,?,-51.4*
CC(C)C1C(=O)N(Cc2cn(CCC3OCCO3)nn2)CCS(=O)(=O)N1Cc1ccc(-c2cccc(N(C)C)c2)cc1 (centres undefined),-12.3%,-0.8%,-19.9%,1.2%,?,-4.1
COC(=O)[C@@]1(Sc2ccc(C)cc2)CC(=O)N(c2ccccc2)[C@@H]1c1ccccc1,?,?,18.4µM*,?,18.4µM*,-4.8
COc1ccc(NC(=O)CSc2nc3c(cnn3-c3ccc(C)c(C)c3)c(=O)[nH]2)cc1,nt,nt,nt,-22.7%,nt,nt
O=C(c1ccccc1)C1CCN(C(=O)C2CCC(=O)N(Cc3ccccc3F)C2)CC1 (centres undefined),-1.9%,0.5%,16.4µM*,4.8%,20.6µM*,12.2
COc1ccc(C2C3=C(CCCC3=O)Nc3ccc4ncccc4c32)cc1OC (centres undefined),-7.3%,-20.6%,-0.6%,-3.7%,11.7%,-12.7
O=C(NC1CC1)C1CCN(Cc2ccc(Cl)cc2)CC1,nt,nt,nt,-12.6%,nt,nt
CC1CN(CC(O)COC2CCC(C(C)(C)C)CC2)CC(C)O1 (centres undefined),-3.0%,-0.3%,?,-10.8%,-25.1%,16.9
Oc1[nH]c2ccccc2c1N=NC(=S)NCCc1ccccc1,?,-10.6%,16.4µM*,?,?,-1.8
O=C(Nc1cc(C(F)(F)F)ccc1Cl)C(Sc1cccc[n+]1[O-])c1ccccc1 (centres undefined),-7.4%,-2.7%,4.61µM*,-11.1%,4.61µM*,-95.6*
Cc1cc(C)n2ncc(C(=O)NCc3ccc(Cl)cc3)c2n1,1.1%,-1.2%,-16.3%,0.0%,-24.3%,3.8
CCCN1CCN(C(=O)CC2CCN(C(=O)c3ccc4nc(-c5ccc(C)cc5)oc4c3)CC2)CC1,nt,nt,nt,-22.5%,nt,nt
O=C1c2ccccc2C(=Nc2ccccc2)C1c1cccc(Br)c1 (centres undefined),-18.5%,-3.3%[9.24 µM],10.3µM*,15.9%,?,54.4
Cc1cc(CN2CCCC(C(=O)Nc3cccc(-n4cccn4)c3)C2)cc(C)c1O (centres undefined),?,-25.0%,16.4µM*,-0.4%,?,0.0
CCOC(=O)C1(Cc2cccc(OC)c2)CCCN(C(=O)CCN2CCCCO2)C1 (centres undefined),nt,nt,nt,69.1%,nt,nt
Cc1ccc2cc(CN(Cc3ccc4c(c3)OCO4)Cc3nnnn3Cc3ccco3)c(=O)[nH]c2c1C,-5.8%,-18.6%,?,12.6µM*,23.1µM*,0.0
Cn1nc(C2CCN(C(=O)C3CCC3)CC2)c2c1CCOC2,nt,nt,nt,65.5%,nt,nt
c1ccc(CNCCCNCCCCNCCCNCc2ccccc2)cc1,5.17µM*,?,?,-14.8%,20.6µM*,-109.7*
Cn1nccc1OCc1cn2c(=O)n(C)cc(-c3ccc(F)cc3)c2n1,nt,nt,nt,-37.5%[176 µM],nt,nt
CC1CCC2(CC1)NC(=O)N(CC(=O)Nc1ccc(C(C)C)cc1)C2=O (centres undefined),nt,nt,nt,-2.7%,nt,nt
CCC(C)(C)c1ccc(OCCCC[n+]2cccc(C)c2)c(C(C)(C)CC)c1,4.11µM*,6.51µM*,0.581µM*,?,0.92µM*,-179.9*
COc1ccc(C(=O)COC(=O)c2cc(-c3cccs3)nc3ccccc23)cc1,nt,nt,-32.2%,-29.2%,?,nt
CC(CC(=O)Nc1ccc2c(c1)c(=O)n(C)n2-c1ccc2ccccc2c1)C(F)(F)F (centres undefined),?,?,5.17µM*,-0.4%,2.59µM*,58.7
COc1ccc(C(=O)CSc2nnc(CNc3ccc(C)cc3C)n2Cc2ccco2)cc1,-17.2%,-5.9%,18.4µM*,-11.3%,23.1µM*,?
CCOC(=O)c1[nH]c(C)c(C(=O)N2CCN(c3ccc(OC)cc3)CC2)c1C,-0.4%,-0.5%,-21.1%,-0.4%,?,18.9
SMILES,HT1080 IDH1KD tx,HT1080-NT tox,DT40 TDP1 CPT,12-LOX inh,TDP1 cell noCPT,IL-1B inflam inh
Cc1ccc(-c2nnc(C3CN(C(=O)c4ccc(Cl)s4)CC34CCOCC4)o2)cc1 (centres undefined),nt,nt,nt,16.5%,nt,nt
Cc1ccc(C)c(N2CCN(CCCNC(=O)c3ccc4nc(CCc5ccccc5)oc4c3)CC2)c1,nt,nt,3.66µM*,?,4.11µM*,nt
Cc1ccc(N2C(=O)[C@@H]3[C@H](C2=O)[C@H]2C=CC=NN2[C@@H]3C(=O)Nc2ccc(Cl)cc2)cc1,-3.4%,-0.2%,-9.5%,10µM*,-10.0%,23.7
COC(=O)[C@@]12C[C@@H](CC(=O)N3CCOCC3)C(=O)N(Cc3cccc4ccccc34)C1=CCC(C)(C)C2,-3.7%,-12.4%,16.4µM*,-1.9%,?,-25.5
O=C(c1cccc(F)c1)N1CCC2(CC1)CN(c1cccc(-c3ccccc3)c1)C2,nt,nt,?,-4.4%[57.4 µM],16.4µM*,nt
CN(C)c1ccc(-c2ccnc3c2CC(C)(C(=O)NCC2CCOCC2)O3)cc1 (centres undefined),-4.2%,-21.4%,16.4µM*,-3.0%,13µM*,0.0
Cc1cc(C)c2oc(C(=O)Nc3ccc(S(=O)(=O)Nc4cc(C)nc(C)n4)cc3)cc(=O)c2c1,nt,nt,nt,23.4%,nt,nt
CCOCCCN1C(=O)c2[nH]nc(-c3ccccc3O)c2C1c1ccc(CC)cc1 (centres undefined),nt,nt,20.6µM*,?,16.4µM*,nt
COc1cccc(-c2noc(-c3ccc(Br)cc3)n2)c1,nt,nt,nt,-4.3%,nt,nt
Cc1ccc(S(=O)(=O)Nc2ccc(-n3cnnn3)cc2)cc1,-5.2%,-12.3%,-12.5%,i,-37.1%,-2.1
O=C1CCN(C(=O)NCCc2ccccc2)CCCCCCN1,nt,nt,nt,51.7%,nt,nt
CCCCn1c(-c2ccccc2C)nc2cc3[nH]c(=O)c(C(C)C)nc3cc21,-5.8%,-26.4%,20.6µM*,11.3%,?,-25.6
CN(Cc1nnc2n1CCCCC2)C(=O)c1n[nH]c(=O)c2ccccc12,nt,nt,nt,18.2%,nt,nt
CCCCCCCCN1C(=O)[C@H](CC(=O)NCc2ccc(OC)c(OC)c2)C[C@@]2(C(=O)OC)CC(C)(C)CC=C12,?,?,18.4µM*,?,18.4µM*,-78.2*
Cc1nc(NCCC(C)C)sc1C(=O)NC1CC1,nt,nt,nt,63.3%,nt,nt
COc1ccccc1CN(C)C(=O)c1cc(C)nc2ccccc12,-1.5%,-1.8%,16.4µM*,-1.9%,16.4µM*,29.3
OCCCCNCc1cc(Br)ccc1OCc1ccccc1F,-16.8%,-27.9%,?,-0.5%,?,-70.3*
O=C(Nc1nc2ccccc2n1CCN1CCOCC1)c1ccc(COc2ccccc2Br)o1,?,-11.5%,?,13.4%,?,-95.0*
